In all, about 5,500 compounds went through this assay and about 2,000 (36%) were called active. Not shown: some 18% with an inconclusive outcome. Rule as the data show it: active = normalized growth mostly below about 0.91 (no sharp cut-off); inconclusive = no clear call, values can overlap the other calls; inactive = mostly above about 0.92. The list shows a part of the results.
Assay: chemical genetic growth profiling, strain panel (AID 1159580);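 also: tested at 20 µM; growth read once vehicle control cultures reached saturation at 30 °C; 1 = growth at the plate median or of vehicle wells; lower values mean less growth of the strain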
Conditions: growth OD
[1] = S. cerevisiae deletion strains, locus YAL013W, strain DEP1, active compounds read low
[2] = S. cerevisiae deletion strains, locus YBR229C, strain ROT2, active compounds read low
[3] = S. cerevisiae deletion strains, locus YDL101C, strain DUN1, active compounds read low
[4] = S. cerevisiae deletion strains, locus YDL134C, strain PPH21, active compounds read low
[5] = S. cerevisiae deletion strains, locus YDR150W, strain NUM1, active compounds read low
[6] = S. cerevisiae deletion strains, locus YEL061C, strain CIN8, active compounds read low
[7] = S. cerevisiae deletion strains, locus YGR078C, strain PAC10, active compounds read low
[8] = S. cerevisiae deletion strains, locus YHR030C, strain SLT2, active compounds read low
[9] = S. cerevisiae deletion strains, locus YHR087W, strain rtc3, active compounds read low
[10] = S. cerevisiae deletion strains, locus YJR043C, strain POL32, active compounds read low
[11] = S. cerevisiae deletion strains, locus YJR075W, strain HOC1, active compounds read low
[12] = S. cerevisiae deletion strains, locus YLR039C, strain RIC1, active compounds read low
[13] = S. cerevisiae deletion strains, locus YLR058C, strain SHM2 (second series), active compounds read low
[14] = S. cerevisiae deletion strains, locus YLR085C, strain ARP6, active compounds read low
[15] = S. cerevisiae deletion strains, locus YLR262C, strain YPT6, active compounds read low
[16] = S. cerevisiae deletion strains, locus YML094W, strain GIM5, active compounds read low
[17] = S. cerevisiae deletion strains, locus YMR219W, strain ESC1, active compounds read low
[18] = S. cerevisiae deletion strains, locus YMR263W, strain SAP30, active compounds read low
[19] = S. cerevisiae deletion strains, locus YNL153C, strain GIM3, active compounds read low
[20] = S. cerevisiae deletion strains, locus YNL298W, strain CLA4 (second series), active compounds read low
[21] = S. cerevisiae deletion strains, locus YNL322C, strain KRE1, active compounds read low
[22] = S. cerevisiae deletion strains, locus YNR030W, strain Alg12, active compounds read low
[23] = S. cerevisiae deletion strains, locus YOL006C, strain TOP1, active compounds read low
[24] = S. cerevisiae deletion strains, locus YPL055C, strain LGE1, active compounds read low
[25] = S. cerevisiae deletion strains, locus YPL241C, strain CIN2, active compounds read low
[26] = S. cerevisiae deletion strains, locus YPR135W, strain CTF4, active compounds read low
[27] = S. cerevisiae strains, strain wild type, active compounds read low
[28] = S. cerevisiae deletion strains, locus YMR307W, strain GAS1, active compounds read low

Measured: normalized growth

Cc1ccc(-c2csc(CC#N)n2)cc1C
inactive: [1] 0.987 | [2] 0.961 | S. cerevisiae deletion strains, locus YCL061C, strain MRC1, active compounds read low 0.912 | [3] 0.963 | [4] 0.977 | [5] 0.989 | [6] 0.951 | [7] 0.951 | [8] 0.716 | [9] 0.97 | [10] 0.97 | [11] 0.914 | [13] 0.961 | [14] 0.823 | [16] 0.944 | [17] 0.961 | [18] 0.974 | [19] 0.929 | [20] 0.882 | [21] 0.962 | [22] 0.962 | [23] 0.758 | [24] 0.946 | [25] 0.859 | [26] 0.801 | [27] 0.969
active: [12] 0.774 | [15] 0.78

S=c1nc2[nH]c3ccccc3c2n[nH]1
inactive: [1] 0.98 | [2] 0.982 | [3] 0.985 | [4] 0.973 | [5] 1.01 | [6] 1 | [7] 0.976 | [8] 0.962 | [9] 1.04 | [10] 0.974 | [11] 1 | [12] 0.996 | [13] 0.99 | [14] 0.927 | [15] 0.995 | [16] 0.978 | [17] 0.994 | [18] 1.03 | [19] 0.977 | [20] 0.944 | [21] 0.991 | [22] 0.972 | [23] 1 | [24] 1 | [25] 0.974 | [26] 0.916 | [27] 0.984

CNC(=O)[C@H]1O[C@@H](n2cnc3c(NCc4cccc(I)c4)ncnc32)C(O)[C@H]1O (stereo partly drawn)
inactive: S. cerevisiae deletion strains, locus YAL040C, strain CLN3, active compounds read low 0.988 | S. cerevisiae deletion strains, locus YCL061C, strain MRC1 (second series), active compounds read low 0.998 | S. cerevisiae deletion strains, locus YDR363W, strain ESC2, active compounds read low 1.01 | S. cerevisiae deletion strains, locus YER002W, strain NOP16, active compounds read low 0.993 | [7] 1.01 | [18] 0.999 | [28] 0.992 | S. cerevisiae deletion strains, locus YNL128W, strain TEP1, active compounds read low 0.994 | S. cerevisiae deletion strains, locus YNL175C, strain NOP13, active compounds read low 1.01 | S. cerevisiae deletion strains, locus YNL197C, strain WHI3, active compounds read low 0.998 | S. cerevisiae deletion strains, locus YNL224C, strain SQS1, active compounds read low 1.02 | [21] 0.992 | S. cerevisiae deletion strains, locus YOR083W, strain WHI5 (second series), active compounds read low 0.991 | [24] 1.01 | [25] 1

O=C(Nc1cccc(C(F)(F)F)c1)c1cncc(C#Cc2ccccc2)c1
inactive: S. cerevisiae deletion strains, locus YAR019C, strain CDC15, active compounds read low 0.971 | S. cerevisiae deletion strains, locus YBL105C, strain PKC1, active compounds read low 0.98 | S. cerevisiae deletion strains, locus YBR135W, strain CKS1, active compounds read low 0.983 | S. cerevisiae deletion strains, locus YBR136W, strain MEC1, active compounds read low 0.982 | S. cerevisiae deletion strains, locus YBR160W, strain CDC28, active compounds read low 0.983 | S. cerevisiae deletion strains, locus YDL017W, strain CDC7, active compounds read low 0.983 | S. cerevisiae deletion strains, locus YDL028C, strain MPS1, active compounds read low 0.978 | [3] 0.987 | S. cerevisiae deletion strains, locus YDL108W, strain KIN28, active compounds read low 0.984 | S. cerevisiae deletion strains, locus YDL132W, strain cdc53, active compounds read low 0.983 | S. cerevisiae deletion strains, locus YDL214C, strain PRR2, active compounds read low 0.905 | S. cerevisiae deletion strains, locus YDR052C, strain DBF4, active compounds read low 0.983 | S. cerevisiae deletion strains, locus YDR054C, strain cdc34, active compounds read low 0.963 | S. cerevisiae deletion strains, locus YDR226W, strain ADK1, active compounds read low 0.973 | S. cerevisiae deletion strains, locus YDR477W, strain SNF1, active compounds read low 0.929 | S. cerevisiae deletion strains, locus YER123W, strain YCK3, active compounds read low 0.809 | S. cerevisiae deletion strains, locus YER133W, strain GLC7, active compounds read low 0.936 | S. cerevisiae deletion strains, locus YFL009W, strain cdc4, active compounds read low 0.968 | S. cerevisiae deletion strains, locus YFL029C, strain CAK1, active compounds read low 0.97 | S. cerevisiae deletion strains, locus YFR003C, strain YPI1, active compounds read low 0.983 | S. cerevisiae deletion strains, locus YFR019W, strain FAB1, active compounds read low 0.862 | S. cerevisiae deletion strains, locus YFR028C, strain CDC14, active compounds read low 0.969 | S. cerevisiae deletion strains, locus YGR040W, strain KSS1, active compounds read low 0.89 | S. cerevisiae deletion strains, locus YGR052W, strain FMP48, active compounds read low 0.977 | S. cerevisiae deletion strains, locus YGR092W, strain DBF2, active compounds read low 0.826 | S. cerevisiae deletion strains, locus YHR079C, strain IRE1, active compounds read low 0.854 | S. cerevisiae deletion strains, locus YHR082C, strain KSP1, active compounds read low 0.905 | S. cerevisiae deletion strains, locus YHR205W, strain SCH9, active compounds read low 0.776 | S. cerevisiae deletion strains, locus YIL147C, strain SLN1, active compounds read low 0.98 | S. cerevisiae deletion strains, locus YJL095W, strain BCK1, active compounds read low 0.903 | S. cerevisiae deletion strains, locus YJL128C, strain PBS2, active compounds read low 0.978 | S. cerevisiae deletion strains, locus YJL157C, strain FAR1, active compounds read low 0.878 | S. cerevisiae deletion strains, locus YJR016C, strain ILV3, active compounds read low 0.983 | S. cerevisiae deletion strains, locus YJR066W, strain TOR1 (second series), active compounds read low 0.905 | S. cerevisiae deletion strains, locus YJR066W, strain TOR1, active compounds read low 0.865 | S. cerevisiae deletion strains, locus YKL048C, strain ELM1, active compounds read low 0.877 | S. cerevisiae deletion strains, locus YKL067W, strain YNK1, active compounds read low 0.901 | S. cerevisiae deletion strains, locus YKL101W, strain HSL1, active compounds read low 0.883 | S. cerevisiae deletion strains, locus YKL193C, strain SDS22, active compounds read low 0.982 | S. cerevisiae deletion strains, locus YKL203C, strain TOR2, active compounds read low 0.937 | S. cerevisiae deletion strains, locus YLR113W, strain HOG1, active compounds read low 0.902 | S. cerevisiae deletion strains, locus YLR133W, strain CKI1, active compounds read low 0.868 | S. cerevisiae deletion strains, locus YLR403W, strain SFP1, active compounds read low 0.843 | S. cerevisiae deletion strains, locus YML070W, strain DAK1, active compounds read low 0.914 | S. cerevisiae deletion strains, locus YMR001C, strain CDC5, active compounds read low 0.98 | S. cerevisiae deletion strains, locus YMR205C, strain PFK2 (second series), active compounds read low 0.935 | S. cerevisiae deletion strains, locus YMR277W, strain FCP1, active compounds read low 0.975 | S. cerevisiae deletion strains, locus YNL006W, strain LST8, active compounds read low 0.981 | S. cerevisiae deletion strains, locus YNL020C, strain ARK1, active compounds read low 0.853 | S. cerevisiae deletion strains, locus YNL161W, strain CBK1, active compounds read low 0.985 | S. cerevisiae deletion strains, locus YNL183C, strain NPR1, active compounds read low 0.919 | S. cerevisiae deletion strains, locus YNL207W, strain RIO2, active compounds read low 0.99 | S. cerevisiae deletion strains, locus YNL222W, strain SSU72, active compounds read low 0.978 | S. cerevisiae deletion strains, locus YNL307C, strain MCK1 (second series), active compounds read low 0.77 | S. cerevisiae deletion strains, locus YOL078W, strain AVO1, active compounds read low 0.977 | S. cerevisiae deletion strains, locus YOL136C, strain PFK27, active compounds read low 0.899 | S. cerevisiae deletion strains, locus YOR061W, strain CKA2, active compounds read low 0.875 | S. cerevisiae deletion strains, locus YOR119C, strain RIO1, active compounds read low 0.977 | S. cerevisiae deletion strains, locus YOR231W, strain MKK1, active compounds read low 0.915 | S. cerevisiae deletion strains, locus YOR329C, strain SCD5, active compounds read low 0.981 | S. cerevisiae deletion strains, locus YPL031C, strain PHO85, active compounds read low 0.916 | S. cerevisiae deletion strains, locus YPL153C, strain RAD53, active compounds read low 0.921 | S. cerevisiae deletion strains, locus YPL204W, strain HRR25, active compounds read low 0.883 | S. cerevisiae deletion strains, locus YPL209C, strain IPL1, active compounds read low 0.988 | S. cerevisiae deletion strains, locus YPL256C, strain CLN2, active compounds read low 0.897 | S. cerevisiae deletion strains, locus YPR025C, strain CCL1, active compounds read low 0.977 | S. cerevisiae deletion strains, locus YPR106W, strain ISR1, active compounds read low 0.977 | S. cerevisiae deletion strains, locus YPR111W, strain DBF20, active compounds read low 0.964 | S. cerevisiae deletion strains, strain NNK1, active compounds read low 0.974 | S. cerevisiae deletion strains, strain TSCII, active compounds read low 0.989
active: [8] 0.847

O=C(O)c1cncc(C#Cc2ccccc2)c1
inactive: [1] 0.982 | [2] 0.976 | [3] 0.991 | [4] 1.01 | [5] 1.01 | [6] 1 | [7] 0.957 | S. cerevisiae deletion strains, locus YGR229C, strain SMI1, active compounds read low 0.957 | [8] 0.956 | [9] 1 | [10] 0.957 | [11] 0.961 | [12] 0.976 | [13] 0.949 | [14] 1.04 | [15] 0.996 | [16] 1.02 | [17] 0.972 | [18] 0.981 | [28] 1.03 | [19] 0.931 | [20] 0.991 | [21] 0.971 | [22] 0.989 | [24] 1 | [25] 1.01 | [26] 0.935

Source: PubChem BioAssay AID1159580 (chemical genetic matrix, 2015)
